Several values for one entry are separate records, joined by “and”; a condition that tells them apart may be missing. Equal values may be shown once. Inconclusive results are not listed. More than one record can exist for a structure, and the calls need not agree. Activity calls are given as the source filed them.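 Rule for the calls, unless noted: active = compounds whose cell count with miR-34 switched on is under 0.7 times the count with it off; inactive = the rest.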
Legend:
[1] = tested on: Hepatitis C virus NS3 helicase; assay: blockers of NS3h binding to ssDNA – biochemical, fluorescence polarization, LOPAC1280 library, primary screen (AID 687035; in the data active = inhibition above about 37%); settings: Purified HCV NS3 helicase, Cy5-dT15 ssDNA binding fluorescence polarization; stronger effect = higher value; concentration not given here
[2] = compounds altering Cy5-DNA-NS3h complex signal – biochemical, LOPAC1280, artefact control for HCV NS3 helicase inhibitor project (AID 687037; call rule not given here); settings: Cy5-DNA-NS3h complex fluorescence interference counterscreen
[3] = viability loss with induced miR-34 in A549 – imaging, A549 dox-inducible miR-34, nuclei and caspase counts, primary screen (AID 1347080); settings: A549 miR-34 inducible, Hoechst nuclei count, 48 h
[4] = blockers of cellular phospholipid synthesis – cell-based, LOPAC library, screen 4, primary screen (AID 1347384; call rule not given here); settings: animal cells, phospholipid biosynthesis inhibition screen; at 10 µM
[5] = MELAS cybrid and Rieske KO viability enhancers – cell-based, MELAS cybrids, Rieske KO mouse fibroblasts, CellTiter-Glo, primary screen (AID 1508586;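 active = mean z-score across replicates of 1.96 or higher in either the MELAS or the Rieske mutant cell line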;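 note: z relative to plate mean and SD of compound and empty wells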); settings: low glucose
[6] = galactose survival enhancers in mitochondrial complex I cybrids – cell-based, galactose medium, ATP luminescence, primary screen (AID 1645843;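 active = z-score of at least 1.8 in each of two replicates, scored against plate mean and spread of sample wells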;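 note: positive z means more ATP and so rescue of galactose-driven cybrid death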); settings: complex I mutant cybrid cells, 72 h, stronger effect = higher value
[7] = compounds altering viability of human ES cells (AID 493140; call rule not given here;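 note: cells exposed to compounds for four days before counting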); settings: human embryonic stem cell survival screen; stronger effect = higher value
[8] = P. berghei load reduction in hepatocytes – cell-based, HepG2, luciferase luminescence, HepG2 viability, primary screen (AID 624349; in the data active = parasite load remaining mostly below about 12%, no sharp cut-off; inactive = mostly above about 10%;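 note: 100% = mean of DMSO negative control wells on the same plate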); settings: P. berghei liver stage in HepG2, luciferase luminescence, concentration not given here; parasite load remaining: stronger effect = lower value; viability: measured here: HepG2 viability without parasites
[9] = compounds altering circadian rhythm period length – cell-based, LOPAC library, luminescence reporter (AID 2774; call rule not given here;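 note: values are relative to mean of DMSO wells on each plate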); settings: circadian reporter cells, at 7 µM, actives lie on both sides
[10] = target: ATP-dependent translocase ABCB1 (Homo sapiens) (UniProt P08183); assay: P-glycoprotein substrate transport blockade – cell-based (AID 377; in the data active = fluorescence slope change above about 50%); settings: MDR1-expressing cells, fluorescent substrate accumulation slope; stronger effect = higher value; concentration not given here
ATP-dependent translocase ABCB1 (Homo sapiens), sequence (P08183 whole entry, looked up): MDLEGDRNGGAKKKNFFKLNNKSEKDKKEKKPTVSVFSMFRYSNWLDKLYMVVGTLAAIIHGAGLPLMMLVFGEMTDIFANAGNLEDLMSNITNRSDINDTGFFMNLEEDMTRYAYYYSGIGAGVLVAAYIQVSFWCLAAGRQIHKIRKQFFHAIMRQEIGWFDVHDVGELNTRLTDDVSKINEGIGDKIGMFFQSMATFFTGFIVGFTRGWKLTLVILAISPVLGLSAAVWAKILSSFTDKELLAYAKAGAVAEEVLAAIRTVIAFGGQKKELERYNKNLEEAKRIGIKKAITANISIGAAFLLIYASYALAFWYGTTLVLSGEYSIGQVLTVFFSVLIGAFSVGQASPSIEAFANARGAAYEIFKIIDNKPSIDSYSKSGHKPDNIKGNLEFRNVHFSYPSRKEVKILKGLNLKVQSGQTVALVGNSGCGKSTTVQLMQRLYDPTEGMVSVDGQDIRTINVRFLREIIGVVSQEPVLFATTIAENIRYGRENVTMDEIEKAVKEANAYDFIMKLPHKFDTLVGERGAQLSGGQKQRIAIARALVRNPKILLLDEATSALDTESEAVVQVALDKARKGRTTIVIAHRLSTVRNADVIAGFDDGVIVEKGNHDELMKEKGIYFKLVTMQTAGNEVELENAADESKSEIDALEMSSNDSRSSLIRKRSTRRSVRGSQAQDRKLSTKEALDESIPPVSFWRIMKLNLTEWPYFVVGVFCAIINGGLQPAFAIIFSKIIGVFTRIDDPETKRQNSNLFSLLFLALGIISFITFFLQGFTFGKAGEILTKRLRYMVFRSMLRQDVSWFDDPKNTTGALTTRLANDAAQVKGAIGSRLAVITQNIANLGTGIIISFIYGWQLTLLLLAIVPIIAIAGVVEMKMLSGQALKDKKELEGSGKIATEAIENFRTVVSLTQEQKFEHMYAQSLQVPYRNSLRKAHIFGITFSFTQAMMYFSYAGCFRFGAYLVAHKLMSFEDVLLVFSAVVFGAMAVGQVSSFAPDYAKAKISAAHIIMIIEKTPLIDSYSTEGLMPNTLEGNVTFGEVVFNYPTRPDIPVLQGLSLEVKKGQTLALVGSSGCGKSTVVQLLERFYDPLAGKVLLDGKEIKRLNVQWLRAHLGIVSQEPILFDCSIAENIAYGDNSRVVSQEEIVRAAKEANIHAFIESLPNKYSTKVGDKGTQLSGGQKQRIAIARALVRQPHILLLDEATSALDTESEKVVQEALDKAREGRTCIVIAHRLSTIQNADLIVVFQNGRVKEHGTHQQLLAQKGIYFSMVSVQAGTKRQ

[11] = target: NAD(+) hydrolase SARM1 (Homo sapiens) (UniProt Q6SZW1); assay: blocking NAD cleavage by SARM1 SAM-TIR – cell lysate, NAD-Glo luminescence (AID 1508614;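 active = compound whose remaining NAD level is above about 45 nM, limit read from the data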;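 note: higher remaining NAD means stronger inhibition of SARM1 NADase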); settings: SAM-TIR HEK293T lysate NADase, at 1 µM, stronger effect = higher value
NAD(+) hydrolase SARM1 (Homo sapiens), sequence (Q6SZW1 whole entry, looked up, the tested form may be a part): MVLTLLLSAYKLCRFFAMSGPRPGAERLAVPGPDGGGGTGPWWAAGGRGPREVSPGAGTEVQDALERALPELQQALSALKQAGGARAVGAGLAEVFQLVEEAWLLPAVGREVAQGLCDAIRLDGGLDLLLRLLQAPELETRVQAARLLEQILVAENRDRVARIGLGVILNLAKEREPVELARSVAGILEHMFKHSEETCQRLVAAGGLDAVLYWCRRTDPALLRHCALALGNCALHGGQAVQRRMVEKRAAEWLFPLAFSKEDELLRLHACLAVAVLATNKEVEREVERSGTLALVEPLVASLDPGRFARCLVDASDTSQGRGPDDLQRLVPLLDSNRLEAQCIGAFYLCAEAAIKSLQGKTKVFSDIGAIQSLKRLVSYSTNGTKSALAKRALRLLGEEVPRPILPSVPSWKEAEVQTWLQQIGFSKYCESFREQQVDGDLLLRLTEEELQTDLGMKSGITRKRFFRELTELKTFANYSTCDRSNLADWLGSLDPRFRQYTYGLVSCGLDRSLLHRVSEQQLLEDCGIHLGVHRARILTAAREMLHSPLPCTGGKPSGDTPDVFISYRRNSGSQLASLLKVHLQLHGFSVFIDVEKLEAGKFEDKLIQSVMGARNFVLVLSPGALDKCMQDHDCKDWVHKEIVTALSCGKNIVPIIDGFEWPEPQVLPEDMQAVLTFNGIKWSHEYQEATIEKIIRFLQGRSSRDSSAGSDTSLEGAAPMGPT

[12] = target: Mitogen-activated protein kinase 7 (Homo sapiens) (UniProt Q13164); assay: Gal4-ERK5 driven luciferase induction – cell-based, HTS, primary screen (AID 1508626;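 active = luciferase signal above three times the same-plate solvent-only control wells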;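 note: luciferase driven by Gal4-ERK5 fusion binding five Gal4 sites before minimal TATA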); settings: HeLa Gal4-ERK5 transactivation, 18 h, at 5 µM, stronger effect = higher value
Mitogen-activated protein kinase 7 (Homo sapiens), sequence (Q13164 whole entry, looked up, the tested form may be a part): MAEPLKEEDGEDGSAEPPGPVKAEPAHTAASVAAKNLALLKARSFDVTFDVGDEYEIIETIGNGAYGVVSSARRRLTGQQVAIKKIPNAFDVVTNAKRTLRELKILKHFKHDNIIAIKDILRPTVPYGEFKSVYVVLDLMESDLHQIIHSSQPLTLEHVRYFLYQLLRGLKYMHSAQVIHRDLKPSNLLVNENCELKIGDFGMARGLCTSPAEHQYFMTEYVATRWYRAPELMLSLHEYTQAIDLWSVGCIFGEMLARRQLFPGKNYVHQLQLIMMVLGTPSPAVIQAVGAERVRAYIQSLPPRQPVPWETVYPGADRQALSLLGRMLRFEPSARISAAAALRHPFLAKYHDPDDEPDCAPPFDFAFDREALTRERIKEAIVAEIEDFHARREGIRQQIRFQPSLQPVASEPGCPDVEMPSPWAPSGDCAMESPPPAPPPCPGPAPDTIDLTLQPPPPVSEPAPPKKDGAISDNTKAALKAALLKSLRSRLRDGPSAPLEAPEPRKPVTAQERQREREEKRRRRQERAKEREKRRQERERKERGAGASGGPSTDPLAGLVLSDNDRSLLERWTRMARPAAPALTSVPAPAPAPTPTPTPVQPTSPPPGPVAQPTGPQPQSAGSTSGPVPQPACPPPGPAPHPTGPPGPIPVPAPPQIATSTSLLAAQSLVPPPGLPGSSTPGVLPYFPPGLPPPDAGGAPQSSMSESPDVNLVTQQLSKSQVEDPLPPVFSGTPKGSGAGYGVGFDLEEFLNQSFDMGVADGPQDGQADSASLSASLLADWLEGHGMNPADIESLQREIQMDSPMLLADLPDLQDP

[13] = stronger effect = lower value, cell number ratio, induced over uninduced
[14] = measured here: relative caspase fold change +Dox/-Dox
[15] = measured here: total cells with miR-34 induction, stronger effect = lower value
[16] = measured here: total cells without miR-34 induction
[17] = MELAS cybrid survival, CellTiter-Glo 48 h, stronger effect = higher value
[18] = Rieske KO mouse fibroblast survival, CellTiter-Glo 72 h

Row | Compound | inhibition [1] | fluorescence ratio (interference) [2] | fold change [3, 13] | fold change [3, 14] | cell count [3, 15] | cell count [3, 16] | outcome [4] | z-score [5, 17] | z-score [5, 18] | z-score [6] | survival [7] | parasite load remaining [8] | viability [8] | period change [9] | fluorescence slope change [10] | remaining NAD [11] | luciferase signal [12]
1 | O=[N+]([O-])c1ccc2c(c1)S(=O)(=O)C=C2 | -2% (inactive) | 1 (inactive) | 0.698 (active) and 1.19 (inactive) | 0.963 and 0.522 | 598 and 1740 | 856 and 1460 | inactive | 3.07 (active) | -0.336 | -1.38 (inactive) |  |  |  |  |  |  | 
2 | N#C/C(=C\c1ccc(-c2cc(Cl)ccc2Cl)o1)C(=O)Nc1cccc2ncccc12 | -12% (inactive) | 0.8 (active) | 1.06 (inactive) and 0.955 (inactive) | 0.614 and 1.48 | 1870 and 5590 | 1750 and 5850 | inactive |  |  | 0.46 (inactive) |  |  |  |  |  |  | 
3 | CNCC(O)C(O)C(O)C(O)CO (stereo unspecified) |  |  | 0.893 (inactive) and 0.901 (inactive) | 1.03 and 1.16 | 8100 and 7840 | 9080 and 8700 |  | -0.226 (inactive) | 0.0963 |  | 4.5 (inactive) | 95.3% (inactive) | 101% |  |  |  | 
4 | CCOC(=O)C(CCc1ccccc1)NC1CCc2ccccc2N(CC(=O)O)C1=O (stereo unspecified) |  |  | 0.901 (inactive) and 0.923 (inactive) and 1.08 (inactive) | 1.61 and 0.619 and 0.514 | 9200 and 8490 and 8200 | 10200 and 9200 and 7620 |  | 0.349 (inactive) and -0.387 (inactive) | -0.629 and -0.0664 | 0.855 (inactive) and 0.665 (inactive) |  |  |  |  |  |  | 
5 | NC1CONC1=O (stereo unspecified) | -2% (inactive) | 1 (inactive) | 1.01 (inactive) and 0.986 (inactive) | 2.01 and 1.56 | 10700 and 9620 | 10600 and 9760 | inactive |  |  | 0.065 (inactive) and 0.91 (inactive) |  |  |  | -0.095 h (inactive) |  |  | 
6 | CC(C)(C)NCC(O)COc1nsnc1N1CCOCC1 (stereo unspecified) | -2% (inactive) | 1 (inactive) | 0.926 (inactive) and 0.855 (inactive) | 1.26 and 0.99 | 9690 and 8250 | 10500 and 9640 | inactive | -0.232 (inactive) | -0.152 | 0.22 (inactive) |  |  |  | -0.09 h (inactive) |  |  | 
7 | CO/N=C(\C(=O)N[C@@H]1C(=O)N2C(C(=O)O)=C(COC(C)=O)CS[C@H]12)c1csc(N)n1 (stereo in doubt) |  |  | 1.01 (inactive) and 0.948 (inactive) | 2.06 and 1.21 | 10500 and 9330 | 10300 and 9840 |  | 0.18 (inactive) | -0.136 | 0.04 (inactive) | 16.2 (inactive) | 35.6% (inactive) and 93.3% (inactive) | 65.7% and 139% | -0.095 h (inactive) | 81.1% (active) | 10 nM (inactive) | 152 AU (inactive)
8 | CC1c2cccc(O)c2C(O)=C2C(=O)[C@]3(O)C(O)=C(C(N)=O)C(=O)C(N(C)C)[C@@H]3C(O)[C@@H]21 (stereo partly specified) |  |  | 0.722 (inactive) and 0.743 (inactive) and 0.957 (inactive) | 1.04 and 0.719 and 0.385 | 5360 and 5020 and 8780 | 7420 and 6760 and 9180 |  | 4.12 (active) and 3.16 (active) and -0.469 (inactive) | 5.71 and 4.93 and -0.551 |  |  |  |  |  |  |  | 
9 | NC(=O)c1cc[n+](CC2=C(C(=O)O)N3C(=O)[C@@H](NC(=O)[C@@H](c4ccccc4)S(=O)(=O)[O-])[C@H]3SC2)cc1 | 4% (inactive) | 1 (inactive) | 1.02 (inactive) and 0.887 (inactive) | 2.31 and 1.36 | 10400 and 9300 | 10200 and 10500 |  | 0.659 (inactive) | -0.267 | -0.05 (inactive) | 7.17 (inactive) | 79.7% (inactive) | 103% | -0.015 h (inactive) |  | 10 nM (inactive) | 36 AU (inactive)
10 | C[C@@H]1NC(=O)NC1=O |  |  | 0.891 (inactive) and 0.879 (inactive) | 1.07 and 1.01 | 8770 and 8800 | 9840 and 10000 |  | 0.462 (inactive) | -0.44 |  | 3.92 (inactive) | 81.4% (inactive) and 66.6% (inactive) | 97.9% and 95.3% |  | 57.7% (active) |  | 
11 | CCCCCCCCCCCCCCCCCCOC[C@H](COP(=O)([O-])OCC[N+](C)(C)C)OC | 0% (inactive) | 1 (inactive) | 0.77 (inactive) and 1.03 (inactive) and 1.02 (inactive) | 1.7 and 0.981 and 0.958 | 1920 and 5950 and 5710 | 2500 and 5760 and 5620 | inactive |  |  | -0.975 (inactive) | 97.7 (inactive) |  |  | -0.025 h (inactive) |  |  | 
12 | CCCC1CC(C(=O)NC(C(C)Cl)C2OC(SC)C(O)C(O)C2O)N(C)C1 (stereo unspecified) |  |  | 0.887 (inactive) and 0.926 (inactive) and 0.928 (inactive) | 0.463 and 0.824 and 1.2 | 8440 and 7670 and 9370 | 9520 and 8280 and 10100 |  | 0.443 (inactive) and -0.35 (inactive) and -0.364 (inactive) | -0.229 and -0.0713 and 0.118 | -0.495 (inactive) |  |  |  |  |  |  | 

From PubChem BioAssay
